Test results: PubChem BioAssay (NCATS)
Where “and” joins values, the source holds several entries; their conditions need not be identical. Equal entries are not always repeated. Records with an inconclusive call do not appear. Some structures have more than one record in an assay (separate samples or runs), and their calls can disagree. Calls of active or inactive are those of the source. Calls come from the whole dose curve; as a rule, active = well fitted inhibition curve with a large enough effect; inconclusive = small, poorly fitted or top-dose-only effect; inactive = flat fitted curve, though single readings scatter. Where a SMILES comes first, the peptide text is derived from it. Bridges are numbered along the chain shown (N, C = ends). [ ]: non-standard residue; d: D form. The star is where a group is joined. X1 = CCC(C)C(N)C1=NC(C(=O)*)CS1; dOrn = NCCC[C@@H](N)C(=O)O

How the values were obtained:
[1] = system: CRL-7250; assay: Cytotoxic Profiling of Annotated Libraries Using Quantitative High-Throughput Screening (AID 1296008); details: Five cell lines viability, CellTiter-Glo ATP luminescence, 48-72 h; max response: stronger effect = lower value; note: potency is the fitted concentration of half-maximal effect; for max response: % is set by controls: 0 for no effect and ±100 for the full control effect
How it was run: (§1)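 Compounds were pin-transferred onto cells and incubated 48 or 72 hr at 37 degree Celsius, 95% humidity. CellTiter-Glo was added, plates sat 10 min at room temperature, then ATP-coupled luminescence was imaged as the viability read-out.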

[2] = system: HEK293; assay: as above; details: Five cell lines viability, CellTiter-Glo ATP luminescence, 48-72 h; max response: stronger effect = lower value
How it was run: as §1

[3] = system: HaCat; assay: as above; details: Five cell lines viability, CellTiter-Glo ATP luminescence, 48-72 h; max response: stronger effect = lower value
How it was run: as §1

[4] = system: NIH3T3; assay: as above; details: Five cell lines viability, CellTiter-Glo ATP luminescence, 48-72 h; max response: stronger effect = lower value
How it was run: as §1

[5] = system: HACAT; assay: qHTS assay to identify novel small-molecules to repurpose for Merkel cell carcinoma treatment (AID 1296009); details: MCC and control cell lines, CellTiter-Glo viability, 72 h; at 44.8 µM (top of the series) unless noted
How it was run: (§2)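 Cells exposed to NPC (8-point) and MIPE (11-point) compound dilutions for 72 hr at 37 degree celsius; viability read by CellTiter-Glo luminescence, normalized to no-cell and DMSO in-plate controls.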

[6] = system: HEK293T; assay: as above; details: MCC and control cell lines, CellTiter-Glo viability, 72 h; series mostly up to 44.8 µM
How it was run: as §2

[7] = system: KB-3-1; assay: Cytotoxic Profiling of Annotated Libraries Using Quantitative High-Throughput Screening (AID 1296008); details: Five cell lines viability, CellTiter-Glo ATP luminescence, 48-72 h; max response: stronger effect = lower value; note: potency is the fitted concentration of half-maximal effect; for max response: % is set by controls: 0 for no effect and ±100 for the full control effect
How it was run: as §1
Note: nearly all actives have a fitted effect of over 60% in size.

O=C(C1CC1)N1CC[C@@H](Cc2n[nH]c(=O)n2-c2ccc(-c3ccc4occc4c3)cc2)C1
inactive: max response [1] -4.78% and -21.6% | outcome [2] | max response [3] -2.96% | outcome [3] | max response [4] -10.7% | outcome [5] inactive [at 17.4 µM] | Potency [6]

Cc1nc2c(-c3cnc(N)nc3)nc(N3CCOCC3)nc2n1C(C)C
active: Potency [1] 291 nM and 7.4 nM | Potency [2] 326 nM and 23.4 nM | Potency [3] 2.06 µM and 132 nM | Potency [7] 0.461 µM | Potency [4] 1.16 µM and 234 nM

O=C(Nc1cccnn1)N1CCC(=Cc2cccc(Oc3ccc(C(F)(F)F)cn3)c2)CC1
inactive: max response [1] -4.32% | max response [3] -13.4% | outcome [3] | max response [4] -5.09% and -8.67% | outcome [5]
active: Potency [2] 8.2 µM and 13.2 µM

NCc1ccc(OCCCc2sc(-c3ccc4c(c3)/C(=N/Nc3nc5ccccc5s3)CCC4)nc2C(=O)O)cc1
inactive: max response [1] -14.2% | max response [3] 0.629% | max response [7] -25.7% | max response [4] -6.71%
active: Potency [2] 2.95 µM | Potency [3] 3.71 µM

Cc1nn(C)c2c1C(c1ccc(C(F)(F)F)cc1)C(C#N)=C(N)O2 (configuration not stated)
inactive: max response [1] 4.37% | outcome [1] | max response [2] -4.39% and 2.32% | max response [3] -6.13% and -14.3% | max response [7] 9.42% | max response [4] 1.84% | outcome [4]

CCC(=O)NS(=O)(=O)c1ccc(-c2c(-c3ccccc3)noc2C)cc1
inactive: outcome [1] | outcome [2] | max response [3] -10.3% | max response [7] -21.2% | outcome [7] | outcome [4] | Potency [6]

NC1CCC(N[C@@H]2C[C@H]2c2ccccc2)CC1 (some centres not stated)
inactive: max response [1] 1.1% | outcome [1] | max response [2] -15.5% and -3.29% | max response [3] -1.71% | outcome [3] | outcome [7] | max response [4] 3.03% | outcome [4] | outcome [5]

NS(=O)(=O)NCCNc1nonc1C(=Nc1ccc(F)c(Br)c1)NO
inactive: max response [1] 3.38% and -8.95% | max response [2] -61.6% | outcome [2] | max response [3] -46.4% | outcome [3] | max response [4] -8.59% and -38.3% | outcome [4] | outcome [5] | Potency [6]

CC(=O)c1cnc2ccc(-c3cc(Cl)c(O)c(Cl)c3)nc2c1NC1CCC(CN(C)C)CC1 (configuration not stated)
active: Potency [1] 166 nM and 1.19 µM | Potency [2] 52.4 nM and 237 nM | Potency [3] 0.0331 µM | Potency [7] 0.075 µM | Potency [4] 93.3 nM and 299 nM

COc1c(C)c(C(=O)c2ccc(N)c(C(=O)O)c2)n2ccccc12
inactive: max response [1] -6.91% | max response [2] -16.3% | max response [3] -0.372% | outcome [3] | max response [7] 4.57% and 7.45% | outcome [5]

Cc1c(-c2ccnn2C)cc(C(=O)NCc2ccc(S(C)(=O)=O)cn2)c(=O)n1-c1cccc(C(F)(F)F)c1
inactive: max response [1] 0.591% and -4.37% and 3.84% | outcome [1] | max response [2] -6.6% [middle of 4 runs] | max response [4] 0.936% and -17.4% and -7.73%

CC1=C2C(=O)O[C@@H](c3ccoc3)[C@]2(C)CCC1
inactive: max response [1] -4.96% | outcome [1] | max response [2] -8.51% and 3.13% | max response [3] 0.193% | max response [7] 4.53% | outcome [7] | max response [4] 0.635% and 0.0895%

CO/N=C(/C(=O)N[C@@H]1C(=O)N2C(C(=O)O)=C(CSC(=O)c3ccco3)CS[C@H]12)c1csc(N)n1
inactive: max response [1] -7.13% and 1.26% | max response [2] 3.45% and -9.59% | max response [3] 4.84% | outcome [3] inactive; activator | max response [7] -14.5% | outcome [7] | max response [4] 0.301% and -3.25% | outcome [5] inactive; activator

CC(C)Nc1cc(-c2c[nH]c(C(=O)N[C@H](CO)c3cccc(Cl)c3)c2)c(Cl)cn1
active: Potency [2] 26.3 µM | Potency [3] 2.59 µM and 14.8 µM
inactive: max response [1] -4.72% | max response [2] -74.1% | max response [7] -26.9%

N[C@H]1C[C@H]1c1ccc(-c2cccc(O)c2)cc1
inactive: max response [1] 0.175% and -10.6% | max response [2] -29.8% and -17.5% | max response [3] -1.19% | outcome [3] | outcome [7] | max response [4] -6.35% | outcome [4] | outcome [5]

Cc1cc(Nc2ncc(Cl)c(Nc3ccccc3S(=O)(=O)C(C)C)n2)c(OC(C)C)cc1C1CCNCC1
inactive: max response [1] -10.6% | outcome [3] | outcome [4] | outcome [5]
active: Potency [2] 8.2 µM and 4.17 µM | Potency [7] 18.4 µM | Potency [4] 23.4 µM

CNC(=O)c1ccc(Nc2ncc(C(F)(F)F)c(NCc3nccnc3N(C)S(C)(=O)=O)n2)cc1
active: Potency [1] 4.17 µM | Potency [2] 5.17 µM | Potency [3] 7.31 µM and 2.95 µM | Potency [7] 11.6 µM | Potency [4] 14.6 µM and 3.71 µM

CN(C)C/C=C/C(=O)Nc1ccc(C(=O)Nc2cccc(Nc3ncc(Cl)c(-c4c[nH]c5ccccc45)n3)c2)cc1
active: Potency [1] 164 nM and 263 nM | Potency [2] 0.186 µM | Potency [3] 1.84 µM and 1.05 µM | Potency [7] 0.184 µM | Potency [4] 1.16 µM and 2.09 µM

Nc1ccn([C@@H]2C(F)=C(CO)[C@@H](O)[C@H]2O)c(=O)n1
inactive: max response [1] -25.3%
active: Potency [2] 920 nM and 933 nM | Potency [3] 18.4 µM | Potency [7] 9.2 µM | Potency [4] 4.61 µM and 3.71 µM

COc1cc(N2CCC(O)CC2)ccc1Nc1cc(Nc2ccccc2S(=O)(=O)C(C)C)c2cc[nH]c2n1
inactive: max response [1] -7.16%
active: Potency [1] 33.1 µM | Potency [2] 12.8 µM and 11.7 µM | Potency [3] 8.31 µM | Potency [7] 14.3 µM | Potency [4] 4.67 µM

O=C(O)C[C@H](O)C[C@H](O)/C=C/c1c(C2CC2)nc2ccccc2c1-c1ccc(F)cc1
active: Potency [1] 0.731 µM | Potency [2] 5.8 µM | Potency [3] 7.31 µM | Potency [7] 4.61 µM | Potency [4] 14.6 µM

NS(=O)(=O)OC[C@@H]1C[C@@H](n2ccc3c(N[C@H]4CCc5ccccc54)ncnc32)C[C@@H]1O
active: Potency [1] 1.3 µM and 651 nM | Potency [2] 291 nM and 366 nM | Potency [3] 5.17 µM

COc1ncc(-c2ccc3c(Nc4cc(Oc5cc(F)cc(F)c5)cc(C(=O)O)c4)c(S(=O)(=O)NC4CC4)cnc3c2)c(OC)n1
inactive: max response [1] -7.5% and -5.78% | max response [2] 0.563% and -20.6% | max response [3] -12% and 2.17% | outcome [7] | max response [4] 3.25% and -1.23%

CN(C)c1cccc(-c2c3c(=O)n(-c4ccccc4Cl)[nH]c3cc(=O)n2C)c1
active: Potency [2] 5.88 µM | Potency [3] 14.8 µM
inactive: max response [1] 3.76% | outcome [2] | outcome [3] | max response [7] 5.47% | max response [4] -12.2% | outcome [4] | outcome [5] | Potency [6]

C#C[C@]1(O)CC[C@H]2[C@@H]3CCC4=C/C(=N/O)CC[C@@H]4[C@H]3CC[C@@]21CC
inactive: max response [1] 4.4% | max response [2] -0.147% | max response [3] -21.3% | max response [7] -19.2% and -21.5% | outcome [4]

CCC(C)C(N)C1=NC(C(=O)N[C@@H](CC(C)C)C(=O)N[C@H](CCC(=O)O)C(=O)N[C@H](C(=O)N[C@H]2CCCCNC(=O)[C@H](CC(N)=O)NC(=O)[C@@H](CC(=O)O)NC(=O)[C@H](Cc3cnc[nH]3)NC(=O)[C@@H](Cc3ccccc3)NC(=O)[C@H]([C@@H](C)CC)NC(=O)[C@@H](CCCN)NC2=O)[C@@H](C)CC)CS1 (some centres not stated) (X1-L[dE]IK[dOrn]I[dF]H[dD]N; lactam 4-C)
inactive: max response [1] 2.99% and -28% | max response [2] -1.63% and -10.3% | outcome [3] | max response [7] 8.49% | outcome [7] | max response [4] 2.78% | outcome [5] inactive [at 17.4 µM]

COc1cc(N2CCC(N(C)C)CC2)ccc1Nc1ncc(Cl)c(Nc2ccccc2P(C)(C)=O)n1
active: Potency [1] 2.91 µM and 1.48 µM | Potency [2] 5.17 µM and 1.86 µM | Potency [3] 1.84 µM and 2.34 µM | Potency [7] 4.11 µM | Potency [4] 2.06 µM
